PubChem BioAssay (NCATS)
“And” between values parts separate entries of the source, which are not always exact repeats. Identical values can stand only once. Results filed as inconclusive are left out. The source made the active and inactive calls. Calls follow the shape of the dose curve; as a rule, active = well fitted curve in the direction sought with a large enough effect; inconclusive = small, poorly fitted or top-dose-only effect, or another doubt; inactive = no such curve, though single readings can be large; an effect the other way counts as inactive or inconclusive.

Tests used:
[1] = Viability qHTS for spleen associated tyrosine kinase inhibitor (SYKi) drug resistant MV4-11 cells (AID 1963824); also: nearly all actives have a fitted effect of over 35% in size
Summary of the method: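 SYK inhibitor-resistant MV4-11 AML cells, 500 per well, added to predispensed compounds and incubated 72 hr at 37 C, 5% CO2. Viability measured by CellTiter-Glo luminescence after 10 min at room temperature.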

[2] = Quantitative highthroughput screen to assess conditional lethalithy of NOMO1 cells grown in RPMI1640 with untreated serum (RPMI+s) (AID 1963876); also: nearly all actives have a fitted effect of over 35% in size;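 as to Viability: 100% = DMSO wells and 0% = empty wells without cells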
Summary of the method: (§1)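 Each medium arm—HPLM with 10% dialyzed FBS, or RPMI1640 with 5 mM glucose and 10% untreated or dialyzed FBS—was screened against an 11-point, 3-fold compound titration for 48 h at 37 °C, with CellTiter-Glo luminescence as endpoint.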

[3] = Quantitative highthroughput screen to assess conditional lethalithy of NOMO1 cells grown in RPMI1640 with dialyzed fetal bovine serum (RPMI+ds) (AID 1963877); also: nearly all actives have a fitted effect of over 30% in size;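 as to Viability: series mostly up to about 46 µM; 100% = DMSO control wells and 0% = empty wells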
Summary of the method: as §1

[4] = Quantitative highthroughput screen to assess conditional lethalithy of NOMO1 cells grown in Human Plasma-Like Medium with dialyzed fetal bovine serum (HPLM+ds) (AID 1963878); also: nearly all actives have a fitted effect of over 35% in size;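 as to Viability: 100% = DMSO wells and 0% = empty wells on each plate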
Summary of the method: as §1

[5] = Quantitative highthroughput screen to assess conditional lethalithy of P12 Ichikawa cells grown in Human Plasma-Like Medium with dialyzed fetal bovine serum (HPLM+ds) (AID 1963879); conditions: Potency: viability; also: nearly all actives have a fitted effect of over 35% in size; as to Viability: series mostly up to about 46 µM
Summary of the method: as §1

[6] = Quantitative highthroughput screen to assess conditional lethalithy of P12 Ichikawa cells grown in RPMI1640 with dialyzed fetal bovine serum (RPMI+ds) (AID 1963880); conditions: Potency: P12-Ichikawa viability; also: nearly all actives have a fitted effect of over 35% in size;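 as to Viability: 100% = DMSO wells and 0% = empty wells on each plate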
Summary of the method: as §1

[7] = Quantitative highthroughput screen to assess conditional lethalithy of P12 Ichikawa cells grown in RPMI1640 with untreated serum (RPMI+s) (AID 1963881); conditions: Potency: viability; also: nearly all actives have a fitted effect of over 35% in size;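 as to Viability: series mostly up to about 46 µM; 100% = DMSO wells and 0% = empty wells without cells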
Summary of the method: as §1

[8] = Quantitative highthroughput screen to assess conditional lethalithy of SEM cells grown in Human Plasma-Like Medium with dialyzed fetal bovine serum (HPLM+ds) (AID 1963882); also: nearly all actives have a fitted effect of over 35% in size; as to Viability: series mostly up to about 46 µM
Summary of the method: as §1

[9] = Quantitative highthroughput screen to assess conditional lethalithy of SEM cells grown in RPMI1640 with unreated serum (RPMI+s) (AID 1963883); also: nearly all actives have a fitted effect of over 35% in size;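 as to Viability: 100% = DMSO wells and 0% = empty wells without cells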
Summary of the method: as §1

[10] = Quantitative highthroughput screen to assess conditional lethalithy of SEM cells grown in RPMI1640 with dialyzed fetal bovine serum (RPMI+ds) (AID 1963884); also: nearly all actives have a fitted effect of over 35% in size;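 as to Viability: series mostly up to about 46 µM; 100% = DMSO control wells and 0% = empty wells without cells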
Summary of the method: as §1

[11] = Cellular viability qHTS for adrenocortical cancer (ACC) cell line SW-13 (AID 1963989); conditions: SW-13 ACC cells viability, CellTiter-Glo, 48 h; activity (max response): stronger effect = lower value; also: nearly all actives have a fitted effect of over 65% in size;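 as to activity (max response): cells grown in serum-free medium with ITS supplement; % is scaled to controls: 0 for no effect and ±100 for the full control effect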
Summary of the method: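 Luminescent ATP read-out (CellTiter-Glo, 20 min at room temperature) measured metabolically competent SW-13 cells after 48 h compound treatment. Final concentrations spanned up to 46 uM; bortezomib served as positive control.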

[12] = Cellular viability qHTS for adrenocortical cancer (ACC) cell line NCI-H295R (AID 1963990); also: nearly all actives have a fitted effect of over 60% in size
Summary of the method: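 IC50 and maximal efficacy derive from four-parameter logistic modelling of titration curves, with reads scaled between DMSO-only wells (0%) and doxorubicin hydrochloride (100% inhibition). Compounds spanned up to 46 uM over 48 h.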
Potency is read from the fitted curve at half-maximal effect.

CC1=C(C(=O)O)N2C(=O)[C@@H](NC(=O)[C@H](N)C3=CCC=CC3)[C@H]2SC1
inactive: Potency [1] | Potency [2] | Potency [3] | Potency [4] | Potency [5] | Potency [6] | Potency [7] | Potency [8] | Potency [9] | Potency [10] | activity (max response) [11] -13.1% | Potency [12]

NCCc1cnc[nH]1
inactive: Potency [1] | Potency [2] | Potency [3] | Potency [4] | Potency [5] | Potency [6] | Potency [7] | Potency [8] | activity (max response) [11] 7.56% and -0.338% | Potency [12]

CCCNC(=O)Nc1ccc(Oc2ncnc3cc(OC)c(OC)cc23)cc1Cl
active: Potency [1] 517 nM
inactive: Potency [2] | Potency [3] | Potency [4] | Potency [5] | Potency [6] | Potency [7] | activity (max response) [11] -6.45%

CNC(=O)c1ccc(C)c(-n2c(C)cc(OCc3ccc(F)cc3F)c(Br)c2=O)c1
inactive: Potency [2] | Potency [3] | Potency [4] | Potency [5] | Potency [6] | Potency [7] | Potency [8] | Potency [9] | Potency [12]
active: Potency [1] 8200 nM

N#CC1(c2cccc(C(=O)Nc3cc(Oc4ccc5nc(NC(=O)C6CC6)sc5n4)ccc3F)c2Cl)CC1
active: Potency [1] 580 nM | Potency [2] 3720 nM | Potency [3] 2090 nM | Potency [4] 1320 nM | Potency [5] 5900 nM | Potency [6] 2640 nM | Potency [7] 5260 nM | Potency [9] 3720 nM

CCc1ccc(CCOc2ccc(CC3SC(=O)NC3=O)cc2)nc1 (stereo not given)
inactive: Potency [1] | Potency [2] | Potency [3] | Potency [4] | Potency [5] | Potency [6] | Potency [7] | Potency [8] | Potency [9] | Potency [10] | activity (max response) [11] 0.771% and -12.6% | Potency [12]

C[C@]12CC[C@@H]3c4ccc(O)cc4C[C@@H](CCCCCCCCCS(=O)CCCC(F)(F)C(F)(F)F)[C@H]3[C@H]1CC[C@H]2O (stereo not given in full)
active: Potency [1] 4680 nM
inactive: Potency [2] | Potency [3] | Potency [4] | Potency [5] | Potency [6] | Potency [7] | Potency [8] | Potency [9] | Potency [10] | activity (max response) [11] -14.8% | Potency [12]

CCC(C)N(C)C(=O)c1cc2ccccc2c(-c2ccccc2Cl)n1 (stereo not given)
inactive: Potency [2] | Potency [3] | Potency [4] | Potency [5] | Potency [6] | Potency [7] | Potency [8] | Potency [9] | activity (max response) [11] -6.79%
active: Potency [1] 18600 nM

Cc1ccccc1C(C(=O)NC1CCCCC1)N(C(=O)Cn1ccnc1C)c1cccc(F)c1 (stereo not given)
active: Potency [1] 9340 nM
inactive: Potency [2] | Potency [3] | Potency [4] | Potency [5] | Potency [6] | Potency [7] | Potency [8] | Potency [9] | Potency [10] | activity (max response) [11] -14.8% | Potency [12]

O=C(O)c1nc(=O)[nH]c(=O)[nH]1
inactive: Potency [1] | Potency [2] | Potency [3] | Potency [4] | Potency [5] | Potency [6] | Potency [7] | Potency [8] | Potency [9] | Potency [10] | activity (max response) [11] -18% | Potency [12]

O=C(O)COCCN1CCN(C(c2ccccc2)c2ccc(Cl)cc2)CC1 (stereo not given)
inactive: Potency [1] | Potency [2] | Potency [3] | Potency [4] | Potency [5] | Potency [6] | Potency [7] | Potency [8] | Potency [9] | Potency [10] | activity (max response) [11] 9.41% | Potency [12]

O=C(Nc1ccc(Oc2ccnc3[nH]ccc23)c(F)c1)c1cccn(-c2ccc(F)cc2)c1=O
inactive: Potency [2] | Potency [3] | Potency [4] | Potency [5] | Potency [6] | Potency [7] | Potency [12]
active: Potency [1] 14.6 nM | Potency [8] 8330 nM

COc1cccc2nc(-c3cccs3)nc(NN3C(=O)C=C(C)C3=O)c12
active: Potency [1] 148 nM | Potency [2] 1480 nM | Potency [3] 1320 nM | Potency [4] 469 nM | Potency [5] 2090 nM | Potency [6] 2960 nM | Potency [7] 2640 nM | Potency [8] 418 nM | Potency [9] 935 nM | Potency [10] 1320 nM | Potency [11] 11200 nM | Potency [12] 2820 nM

O=C(O)c1cc(O)c2c(c1)C(=O)c1cccc(O)c1C2=O
active: Potency [1] 23500 nM
inactive: Potency [2] | Potency [3] | Potency [4] | Potency [5] | Potency [6] | Potency [7] | Potency [8] | Potency [9] | Potency [10] | activity (max response) [11] 1.15% | Potency [12]

COc1ccc(CC2c3cc(OC)c(OC)cc3CC[N+]2(C)CCC(=O)OCCCCCOC(=O)CC[N+]2(C)CCc3cc(OC)c(OC)cc3C2Cc2ccc(OC)c(OC)c2)cc1OC (stereo not given)
active: Potency [1] 18600 nM | Potency [2] 3680 nM | Potency [3] 4630 nM | Potency [4] 1640 nM
inactive: viability [5] 93.9% [at 5.15 µM] | viability [6] 106% [at 5.15 µM] | viability [7] 89.9% [at 5.15 µM] | activity (max response) [11] -11.7%

CC(C)(O)CCc1ccc(OCc2cc(-c3cccc(OC(F)F)c3)c3ncccc3c2)cc1
inactive: Potency [2] | Potency [3] | Potency [4] | Potency [5] | Potency [6] | Potency [7] | Potency [8] | Potency [9] | Potency [10]
active: Potency [1] 16600 nM | Potency [12] 25100 nM
